About 83,000 compounds went through this panel and 20% of them were active in at least one assay; those are over-represented in the sample as a whole.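 96-well plates, one dose, 48 hours. Percent growth reported; active if below 10.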 Unmarked numbers belong to inactive results. Active and inactive are the calls of the source.
Assays:
Test in all cases: NCI-60 one-dose screen, 48 h (100 = growth as untreated, 0 = no growth, -100 = all killed)
Conditions in all cases: 10 µM
[1] = tested on: SK-MEL-2 melanoma
[2] = tested on: EKVX NSCLC
[3] = tested on: SN12C renal
[4] = tested on: UO-31 renal
[5] = tested on: ACHN renal
[6] = tested on: CAKI-1 renal
[7] = tested on: A498 renal
[8] = tested on: CCRF-CEM leukemia
[9] = tested on: MOLT-4 leukemia
[10] = tested on: TK-10 renal

SMILES	growth [1]	growth [2]	growth [3]	growth [4]	growth [5]	growth [6]	growth [7]	growth [8]	growth [9]	growth [10] [%]
COc1cc2cc(Oc3ccc(NC(=O)Nc4ccc(Cl)c(Cl)c4)cc3)c(C)nc2cc1OC	-7.82% (active)	21%	22.1%	3.69% (active)	16.4%	21.7%	35.8%	13.3%	3.69% (active)	
CCn1cc(CNc2ccc(C(=O)Nc3ccc4ccccc4c3)cc2)c(C)n1	61%	36.5%	85.7%	47.1%	69.5%	53.6%				
COc1cc2cc(Oc3ccc(NC(=O)Nc4cccc(C(F)(F)F)c4)cc3)c(C)nc2cc1OC	-35.8% (active)	15.4%	17.2%	11.3%	11.2%	9.13% (active)	21.7%	6.41% (active)		
Cc1cc(SCc2ccccc2)nc(N)n1	119%	96.7%	92.5%	98.1%		112%	89.4%	88.1%	98.5%	107
CCN(CC)CCCOc1cccc2c1C(=O)c1cccc(OCCCN(CC)CC)c1C2=O	42.1%	54.5%	31.2%	16%	22.7%		46.4%	25%	4.98% (active)	38.8
COc1ccc(/C=C2\CCCC3C2=Nc2ccccc2NC3c2ccc(OC)cc2)cc1 (centres undefined)	92%	87.5%	85.5%	74.1%	113%	78.2%	77.3%	80.4%		
NC(N)=N/N=C(\c1ccccc1)C(O)c1ccccc1 (centres undefined)	101%	103%	99.6%	81.1%	109%			92.7%	99.9%	94.2
CC(=O)C1N=NCC1c1ccccc1 (centres undefined)	97.3%	101%	88.7%	92.3%	95.8%			104%	96.7%	96.1
CCC(c1ccc(OC)cc1)C(CC)c1ccc(O)c(CN2CCN(C)CC2)c1 (centres undefined)	62.2%	44.3%	55.1%	37.3%	69%			56.9%	57.4%	72.2
CC(=O)[C@H]1CC[C@]2(C)[C@@H]1CC[C@@H]1[C@@]3(C)CC(CCC#N)(CCC#N)C(=O)C(C)(C)[C@@H]3CC[C@]12C	102%	91.8%	91.8%	82%	95.2%		88.9%		96.3%	104
CCc1ccc(-c2ccc(-n3nc(C)c4c(N)nc(Cc5ccccc5)nc43)cc2)cc1	36%	83.8%	71.1%	59.2%	35.5%		73.4%		55.7%	75
Cc1nn(-c2ccc(-c3ccc(OC(F)(F)F)cc3)cc2)c2nc(Cc3ccccc3)nc(N)c12	87.6%	72.3%	62.8%	28.3%	16.7%		94.2%		68.6%	68.1
Fc1ccc2[nH]cc(-c3nc(-c4ccsc4)cs3)c2c1	87.9%	57.1%	92.5%	74.4%	93.6%				78%	133
Cc1c2c(nn1C(=O)c1nn(-c3ccc(Cl)cc3)cc1O)-c1ccccc1CC2	0.774% (active)	6.22% (active)	29.2%	10.3%	16.7%	-25.5% (active)	80.5%	-7.92% (active)	-1.46% (active)	
CC(C)N(CCOc1ccc(-c2nc3sccn3c2-c2ccnc(S(C)(=O)=O)n2)cc1)C(C)C	106%	87.6%	87.8%	70%	101%	84.2%	60.3%	76.4%		
Nc1ccn(Cc2nnc(CCC(=O)c3nc4ccccc4[nH]3)o2)c(=O)n1	100%	84.1%	87.1%	44.2%	87%		61.7%		8.54% (active)	100

SMILES	growth [1]	growth [2]	growth [3]	growth [4]	growth [5]	growth [6]	growth [7]	growth [8]	growth [9]	growth [10] [%]
COc1cc(/C=C2\CCCC3=C2NC(N)=NC3c2cc(OC)c(OC)c(OC)c2)cc(OC)c1OC (centres undefined)	-0.813% (active)	56%	-5.19% (active)	34.3%	-37.9% (active)	-4.06% (active)	0.45% (active)	2.89% (active)		
CCCCN(CCCC)C(=O)[C@H](CC)[C@@H]1CC[C@@H](C)[C@@H]([C@H](C)[C@@H](O)[C@@H](C)C(=O)[C@H](CC)C2O[C@]3(C=C[C@@H](O)[C@]4(CC[C@@](C)([C@H]5CC[C@](O)(CC)[C@H](C)O5)O4)O3)[C@H](C)C[C@@H]2C)O1 (some centres undefined)	-12.4% (active)	-8.73% (active)	3.56% (active)	-11.7% (active)	7.05% (active)		-14.6% (active)		11.8%	18.6
N#Cc1c(N)nc(-c2cc(F)cc(C(F)(F)F)c2)nc1-c1ccccc1F	90.4%	38.6%	24.9%	33.3%	2.03% (active)		5.56% (active)		50.1%	38.1
COc1cc2cc(Oc3ccc(NC(=O)c4ccccc4)cc3)c(C)nc2cc1OC	59.5%	89.8%	81%	81.4%	80.8%	85.3%	89%	101%	89.9%	
C=C(C)[C@@H]1CC[C@]2(COCCC#N)CC[C@]3(C)[C@H](CC[C@@H]4[C@@]5(C)Cc6c([nH]c7ccccc67)C(C)(C)[C@@H]5CC[C@]43C)[C@@H]12	110%	116%	98.7%	94.2%	95.2%		106%		86.1%	100
C/C=C/C1=CN2C(=O)c3cc(OC4OC(C)C(NC)C(C)(O)C4O)c(C)c(O)c3N=C[C@@H]2C1 (some centres undefined)	17.9%	-3.19% (active)	1.37% (active)	-44.5% (active)	3.15% (active)	9.27% (active)	-83.1% (active)	1.22% (active)	2.33% (active)	
CC(C)=CCC/C(C)=C/CC/C(C)=C/CC/C=C(\C)CC/C=C(\C)CCC(=O)Nc1ccn(C2OC(CO)C(O)C2(F)F)c(=O)n1 (centres undefined)	-4.27% (active)	34.6%	15.3%	3.33% (active)	6.71% (active)	-20.9% (active)	-44.9% (active)	-6.58% (active)	-14.2% (active)	
COc1ccc(N(C)c2ncnc3occ(C)c23)cc1	-4.77% (active)	42.1%	34%	26.5%	29%	-6.13% (active)	68.7%	-20.9% (active)	-1.42% (active)	
COc1ccc(/C=C2\CCCC3=C2NC(N)=NC3c2ccc(OC)c(OC)c2)cc1OC (centres undefined)	56.8%	82.7%	57.4%	63%	27.3%	55.9%	91.3%	15.3%	53.1%	
COc1cc(/C=C2\CCCC3C2=Nc2ccccc2NC3c2cc(OC)c(OC)c(OC)c2)cc(OC)c1OC (centres undefined)	17.9%	59.8%	-4.27% (active)	5.57% (active)	-23% (active)	6.51% (active)	-22.4% (active)	4.32% (active)	0.606% (active)	
CS(=O)(=O)c1nccc(-c2c(-c3cccc(OCc4ccccc4)c3)nc3sccn23)n1	103%	92.5%	76.2%	3.7% (active)	95.9%	44.2%	72.5%	52.5%	26.5%	
COc1ccc(-c2onc(N)c2-c2cc(OC)c3c(c2)OCO3)cc1	13.6%	62%	25.9%	55.2%	43.8%	34%	12%	14.5%	13.7%	
O=C1CC(=O)N(C(=O)c2nn(-c3ccc(Cl)cc3)cc2O)N1	53%	29.6%	45.1%	25.6%	38.3%	-7.19% (active)	113%	5.93% (active)	16.6%	
Oc1cccc(-c2nc3sccn3c2-c2ccncn2)c1	83.7%	92.8%	92.1%	76.8%	97.8%	69.8%	119%	94.1%	101%	
COc1ccc(-c2n[nH]nc2-c2cc(OC)c3c(c2OC)OCO3)cc1	1.83% (active)	48.3%	33.5%	51.1%	54.9%	27.2%	14.9%	17.8%	24.2%	
CCCC1(CN2c3ccccc3Sc3ccc(Cl)cc32)CCN(CC)C1 (centres undefined)	-3.45% (active)	-12.8% (active)	23.1%	-1.01% (active)	0.109% (active)	-14.2% (active)	8.05% (active)	-11.2% (active)	-27.9% (active)	

Reference: PubChem BioAssay (NCI)
